What is called inhibition is the drop in the measured response relative to a control, in per cent.

Assay type in all cases: functional
In experiment [1] the target is Solute carrier family 2, facilitated glucose transporter member 1 (Homo sapiens) (UniProt P11166). In words: ST_JUDE_LEISH: Cytotoxicity at 2uM final concentration against transgenic Leishmania Mexicana promastigotes LmGLUT1 that are glucose transport deficient and complemented with the human glucose transporter GLUT1. Activity is measured by DNA content using SYBR green in vitro.

Experiment [2] concerns the target Hexose transporter 1 (Plasmodium falciparum) (UniProt O97467). The experiment is described as follows: ST_JUDE_LEISH: Cytotoxicity at 2uM final concentration against transgenic Leishmania Mexicana promastigotes LmPfHT that are glucose transport deficient and complemented with the Plasmodium falciparum hexose transporter. Activity is measured by DNA content using SYBR green in vitro.

Experiment [3] concerns the target Glucose transporter (Leishmania mexicana) (UniProt O61059). In words: ST_JUDE_LEISH: Cytotoxicity at 2uM final concentration against transgenic Leishmania Mexicana promastigotes LmGT2 that are glucose transport deficient and complemented with the L. Mexicana glucose transporter 2. Activity is measured by DNA content using SYBR green in vitro.

Solute carrier family 2, facilitated glucose transporter member 1 (Homo sapiens), sequence (P11166 whole entry): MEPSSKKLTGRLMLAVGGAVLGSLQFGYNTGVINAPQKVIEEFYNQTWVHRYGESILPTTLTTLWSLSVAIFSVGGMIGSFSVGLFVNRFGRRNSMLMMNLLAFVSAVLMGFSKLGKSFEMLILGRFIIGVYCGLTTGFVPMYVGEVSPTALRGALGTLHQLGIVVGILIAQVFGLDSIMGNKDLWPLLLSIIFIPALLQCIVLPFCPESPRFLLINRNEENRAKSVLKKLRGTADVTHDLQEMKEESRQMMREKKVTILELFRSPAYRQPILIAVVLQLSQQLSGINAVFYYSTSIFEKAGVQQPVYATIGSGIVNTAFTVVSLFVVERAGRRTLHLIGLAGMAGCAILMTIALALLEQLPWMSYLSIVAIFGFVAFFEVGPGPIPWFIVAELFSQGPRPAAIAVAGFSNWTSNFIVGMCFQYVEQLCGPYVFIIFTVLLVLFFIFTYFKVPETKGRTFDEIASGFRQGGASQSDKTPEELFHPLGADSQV

`CC1(CCCCN2CCC(Oc3ccc(F)cc3F)CC2)C(=O)Nc2ccccc21` (stereo not drawn): the inhibition in experiment [1] came to 3.9%; in experiment [2], 3.15%; in experiment [3], 5.35%.

In the case of `Cc1cccc2nc(-c3ccc(-c4cccc(CN5CCC(N)C5)c4)s3)[nH]c12` (stereo not drawn), the inhibition in experiment [1] was determined as 9.02%; in experiment [2] it was 8.9%; in experiment [3] it was 8.23%.

As for `CCN(CCNC(=O)C1CCN(c2cc(-c3cccc(C)c3)ncn2)CC1)Cc1ccccc1`, the values for the inhibition in experiment [1], in experiment [2] and in experiment [3] were 4.41%, 3.37% and 4.06%, respectively.

As for `N=C(N)Nc1nc(-c2cccc(NC(=O)NCc3cccc4ccccc34)c2)cs1`, the inhibition in experiment [1] is 1.1%; in experiment [2], -0.38%; in experiment [3], 0.66%.

Consider `Cc1ccc(OCC2CCN(c3ncc(C(=O)NCCCN4CCCC4=O)cc3Cl)CC2)cc1`, for which the inhibition in experiment [1] was 1.15%; in experiment [2] it was -1.22%; in experiment [3], 0.72%.

Consider `O=C(/C=C/c1cccs1)NCC(NCCCNc1cc(=O)c2ccccc2[nH]1)c1cc(Br)cc(Br)c1` (stereo not drawn), for which the inhibition was 4.13% in experiment [1], 3.76% in experiment [2] and 4.57% in experiment [3].

Take `CC(C)CC(=O)NC1CCN(Cc2c(-c3cccs3)nc3ccccc3c2C(=O)N[C@@H](C)C2CCCCC2)CC1`: the inhibition turned out to be 6.03% in experiment [1], 4.72% in experiment [2] and 4.36% in experiment [3].

With `COc1cc(C2C(Oc3ccccc3)C(=O)N2Cc2ccc(F)cc2)cc(OC)c1OC` (stereo not drawn), the results for the inhibition in experiment [1], in experiment [2] and in experiment [3] were 3.73%, 3.29% and 2.56%, respectively.

On to `O=C(Nc1ccc(OC2CCN(Cc3ccc(F)cc3)CC2)cc1)c1cccs1`, for which the inhibition was -0.82% in experiment [1], 0.37% in experiment [2] and -2.79% in experiment [3].

Regarding `O=c1cc(NCCCCNCc2cccc(Cl)c2)[nH]c2ccccc12`, the results for the inhibition in experiment [1], in experiment [2] and in experiment [3] were 3.6%, 3.79% and 1.87%, respectively.

In the case of `CCN1CCC(NCc2ccc(-c3ccc(Cl)cc3)cc2)CC1`, the inhibition in experiment [1] was found to be 23.6%; in experiment [2] it was 11%; in experiment [3] it was 7.91%.

Turning to `CC(=O)Nc1ccc(OCCCCCOc2ccc(NC(C)=O)cc2Cl)c(Cl)c1`, the inhibition was determined as 1.91% in experiment [1], 1.52% in experiment [2] and 1.13% in experiment [3].

For `O=C(NCCCCN1CCC(c2ccc3c(c2OCC2COCO2)CCCC3)CC1)c1ccc(-c2ccc(C(F)(F)F)cc2)cc1` (stereo not drawn), the inhibition was -0.33% in experiment [1], 1.19% in experiment [2] and 1.97% in experiment [3].

Take `CC(=O)Nc1ncc(C(=O)Nc2ccc(-c3cccc(-c4nc5cc(F)ccc5[nH]4)c3)cc2)s1`: the inhibition in experiment [1] is 6.62%; in experiment [2], 7%; in experiment [3], 6.95%.

As to `C=CC[C@@H](C(=O)OCC)[C@@H]1[C@@H](N(CC=C)C(=O)OC(C)(C)C)CCN1C(=O)OCc1ccccc1`, the figures for the inhibition in experiment [1], in experiment [2] and in experiment [3] were 2.71%, 1.22% and 1.42%, respectively.

Take `CC(C)CCNC(=O)c1cnc2c(O)cccc2c1Nc1cccc(NC(=O)c2ccc(F)cc2)c1`: the inhibition was found to be 4.52% in experiment [1], 7.98% in experiment [2] and 0.01% in experiment [3].

For `Cc1cc(Nc2cccc(C(F)(F)F)c2)nc2ccc(NC(=O)c3ccc(=O)[nH]c3)cc12`, the inhibition was -0.79% in experiment [1], -0.69% in experiment [2] and -0.59% in experiment [3].

As for `COc1cc(Cl)c(C)cc1N(Cc1ccccc1-c1ccccc1)S(=O)(=O)c1ccc(C(F)(F)F)cc1`, the inhibition in experiment [1] was 1.01%; in experiment [2], 0.29%; in experiment [3] it was 0.43%.

As to `COc1ccc(-n2ncc(C(=O)N3CCC4(C3)C(=O)N(c3ccccc3)c3ccccc34)c2C)cc1` (stereo not drawn), the inhibition in experiment [1] is 1.9%; in experiment [2], 2.74%; in experiment [3], 0.94%.

In the case of `CN1CCN(CCCN(Cc2csc(-c3ccc(CNCc4ccccc4)cc3)n2)S(=O)(=O)c2ccccc2)CC1`, the inhibition came to 12.2% in experiment [1], 15.3% in experiment [2] and 4.53% in experiment [3].

As for `COc1ccc(-c2ccc(S(=O)(=O)Nc3cc4c(cc3OC(C)C)CCN(C)CC4)cc2)cc1`, the inhibition in experiment [1] came out at 1.81%; in experiment [2], 2.48%; in experiment [3], 1.21%.

`Cc1cccc2nc(C3CCN(CC4CCN(C(=O)/C=C/c5ccc(Cl)c(Cl)c5)CC4)CC3)[nH]c12`: the inhibition in experiment [1] came out at 10.9%; in experiment [2], 11.5%; in experiment [3], 10.6%.

On to `CCc1cccc(-n2c(=O)c3cccnc3n2CC(=O)NCc2ccccc2Cl)c1`, for which the inhibition was 9.08% in experiment [1], 9.17% in experiment [2] and 4.33% in experiment [3].

In the case of `CC[C@H](N/C(=N\c1cccc(Cl)c1Cl)Nc1ccc(C#N)cc1O)c1ccccc1`, the results for the inhibition in experiment [1], in experiment [2] and in experiment [3] were 7.88%, 9.4% and 6.46%, respectively.

Consider `Fc1ccc2[nH]c3c(NCCCN4CCOCC4)ncnc3c2c1`, for which the figures for the inhibition in experiment [1], in experiment [2] and in experiment [3] were 1.79%, 0.7% and -0.69%, respectively.

As for `OC(CNCc1ccccc1OCc1ccccc1)c1cccc(I)c1` (stereo not drawn), the inhibition in experiment [1] amounted to 3.99%; in experiment [2], 5.42%; in experiment [3] it was 0.61%.

As for `Cc1cccc(C(=O)Nc2ccc(N3CCCN(Cc4cccc(O)c4)CC3)cc2)c1`, the inhibition in experiment [1] came out at 5.01%; in experiment [2] it was 3.72%; in experiment [3], 2.78%.

Consider `CCOc1ccc(-c2cc3nc(C4CCNCC4)c(C(=O)Nc4ccc(C)cc4Cl)cn3n2)cc1`, for which the figures for the inhibition in experiment [1], in experiment [2] and in experiment [3] were 4.75%, -0.08% and 1.29%, respectively.

As to `CC(C)(C)[C@@H](Nc1ccc(C#N)c2ccccc12)C(=O)NC1(Cc2ccc(O)c(Br)c2)CCCC1`, the inhibition in experiment [1] was 2.05%; in experiment [2] it was 3.09%; in experiment [3], -0.09%.

Regarding `Cc1ccc(Cc2c[nH]c(NCCSCc3ccc(CN(C)C)s3)nc2=O)cn1`, the inhibition was determined as 1.24% in experiment [1], 1.14% in experiment [2] and 2.78% in experiment [3].

On to `CCN(CC)CCCN(CCCN(CC)CC)c1cc(C)nc(Nc2ccc3cc(Br)ccc3c2)n1`, for which the inhibition in experiment [1] came out at 1.34%; in experiment [2], 4.9%; in experiment [3], 3.03%.

As for `CC1(C)NC(N)=NC(=N)N1OCc1ccc(-c2ccccc2)cc1`, the figures for the inhibition in experiment [1], in experiment [2] and in experiment [3] were 6.01%, 5.93% and 3.79%, respectively.

As for `CN1CCN(Cc2cc3cc(NC(=O)/C=C/c4ccc(Cl)cc4)ccc3s2)CC1`, the inhibition in experiment [1] amounted to 4.5%; in experiment [2], 0.55%; in experiment [3], 1.01%.

As to `Oc1cc(NCCCNC2CCc3c(Cl)cc(Cl)cc32)nc2ccccc12` (stereo not drawn), the inhibition stood at 0.63% in experiment [1], 0.11% in experiment [2] and 3.08% in experiment [3].

Regarding `O=[N+]([O-])c1cccc(CNC2CCN(Cc3ccc(C(F)(F)F)cc3)CC2)c1`, the inhibition in experiment [1] is 2.18%; in experiment [2], 2.08%; in experiment [3], 3.71%.

`CCc1ccc2c(c1O)CCN(C)C2Cc1ccccc1Cl` (stereo not drawn): the inhibition worked out at 8.14% in experiment [1], 5.29% in experiment [2] and 11.8% in experiment [3].

The values are drawn from ChEMBL document CHEMBL3433997, “St. Jude Leishmania screening dataset” (2016).
